# Measured values from PubChem BioAssay (NCATS).
# Records with an inconclusive call do not appear. Where a call stands in place of a potency, no number is given. Active and inactive are the calls of the source. The call rests on the fitted dose curve; in most records, active means well fitted curve in the direction sought with a large enough effect; inconclusive means small, poorly fitted or top-dose-only effect, or another doubt; inactive means no such curve, though single readings can be large; an effect the other way counts as inactive or inconclusive.
# Key:
# [1] = UWB1.289-WTBRCA1 Cancer Cell Toxicity qHTS against the NCATS CANVASS Library (AID 1347354); settings: outcome: dose series up to 38.3 µM
# Outline: (§1)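 Using an ATP-based luminescent reagent after three days of treatment, toxicity is scored across an eleven-concentration range in wells holding 1000 cells each.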
# [2] = HEK-293 Cancer Cell Toxicity qHTS against the NCATS CANVASS Library (AID 1347355); further: series mostly up to about 46 µM; nearly all actives have a fitted effect of over 65% in size
# Outline: as §1
# [3] = HPAF-II 24hr Apoptosis Induction qHTS against the NCATS CANVASS Library (AID 1347356)
# Outline: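 Using an 11-point qHTS format, HPAF-II cells in DMEM/10% FBS received compounds for 24 h; doxorubicin titration as control. Caspase-3/7 activity quantified by DEVD-luciferase luminescence.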
# [4] = HEK293 18hr Apoptosis Induction qHTS against the NCATS CANVASS Library (AID 1347357)
# Outline: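 Natural products applied to HEK293 for 18 hr; Caspase-Glo 3/7 readout.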
# [5] = HPAF-II 12hr Apoptosis Induction qHTS against the NCATS CANVASS Library (AID 1347358)
# Outline: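 Twelve-hour compound exposure of HPAF-II cells in DMEM with 10% FBS, then luminescent Caspase-Glo 3/7 detection after 15 min at room temperature; doxorubicin control.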
# [6] = HEK293 24hr Apoptosis Induction qHTS against the NCATS CANVASS Library (AID 1347359)
# Outline: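 HEK293 cells, 500 per well, exposed to an 11-point compound series for 24 hours at 37 degrees C. Caspase 3/7 activity read by Caspase-Glo luminescence (DEVD substrate) after 15 min at room temperature.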
# [7] = HPAF-II 18hr Apoptosis Induction qHTS against the NCATS CANVASS Library (AID 1347360)
# Outline: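 Luminescent DEVD-substrate signal, proportional to caspase activity, is measured in HPAF-II cells after 18-hour treatment across a concentration series; doxorubicin serves as control.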
# [8] = HEK293 12hr Apoptosis Induction qHTS against the NCATS CANVASS Library (AID 1347361)
# Outline: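 Luminescent caspase-3/7 signal, proportional to enzyme activity, was recorded from HEK293 cultures in DMEM + 10% FBS treated for 12 hours with titrated natural products (11 points). Doxorubicin (0.1nM - 4uM) served as control.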
# [9] = molecular target: Luciferin 4-monooxygenase (Photinus pyralis) (UniProt P08659); assay: Firefly luciferase counterscreen qHTS: Assay Interference Panel against the NCATS CANVASS Library (AID 1347363); further: potency means the concentration at half of the fitted maximal effect
# Outline: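 Purified P. pyralis luciferase (0.04 ug/mL, 4x reagent) added to Tris-acetate buffer with 0.013 mM D-luciferin, 0.013 mM ATP and 13.3 mM Mg-acetate; compounds preincubated 15 min, then luminescence read after 5 min, RT.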
# [10] = KB-8-5-11 Cancer Cell Toxicity qHTS against the NCATS CANVASS Library (AID 1347364); further: series mostly up to about 46 µM; nearly all actives have a fitted effect of over 75% in size
# Outline: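 Luminescent ATP signal (CellTiter-Glo, 10 min at room temperature) measured cell survival of KB-8-5-11 after 72 hr compound treatment. For confirmation, the cells were also grown with 1uM tariquidar.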
# [11] = SDT Cancer Cell Toxicity qHTS against the NCATS CANVASS Library (AID 1347365);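 further: SDT canine glioma cells 500 per well in 1536 well plates; series mostly up to about 46 µM; nearly all actives have a fitted effect of over 60% in size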
# Outline: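 Canine SDT glioma cell toxicity was scored by ATP-dependent luminescence after a 72 hr incubation with an 11-point compound series.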
# [12] = KB-3-1 Cancer Cell Toxicity qHTS against the NCATS CANVASS Library (AID 1347366); settings: outcome: dose series up to 46.1 µM; further: nearly all actives have a fitted effect of over 75% in size
# Outline: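 Cytotoxicity toward KB-3-1 cells (500/well, DMEM + 10% FBS) was scored by CellTiter-Glo luminescence following 72 hr exposure at 37C, with bortezomib titrated as control.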
# [13] = qHTS for ATAD5 Agonist screened against the NCATS CANVASS Library (AID 1347367);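 further: luciferase reporter driven by ATAD5 which rises upon DNA damage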
# Outline: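 Genotoxicity was scored as increased ATAD5-luciferase luminescence in HEK293T after 16hr of exposure, with cell viability measured by fluorescence beforehand in the same well.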
# [14] = G06 Cancer Cell Toxicity qHTS against the NCATS CANVASS Library (AID 1347368); settings: outcome: dose series up to 46.1 µM; further: nearly all actives have a fitted effect of over 60% in size
# Outline: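 Quantitative HTS in G06 cells (dog glioma): 72 hr treatment, 11 concentrations, then ATP-based luminescent viability readout; bortezomib 0.1 nM–4.6 uM final as reference.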
# [15] = MCF7 Cancer Cell Toxicity qHTS against the NCATS CANVASS Library (AID 1347369); settings: outcome: dose series up to 46 µM
# Outline: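 This 72 hr qHTS scored MCF7 viability by CellTiterGlo luminescence, with 500 cells/well; bortezomib titration ran as control.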
# [16] = qHTS for ATAD5 Antagonist screened against the NCATS CANVASS Library (AID 1347370);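 further: HEK293T cells carrying an ATAD5 luciferase reporter co-treated with 10 µM 5-fluorouridine; series mostly up to about 46 µM; nearly all actives have a fitted effect of over 65% in size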
# Outline: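 HEK293T-ATAD5 luc reporter, 2000 cells/well; 5hr attach; cpd + 10 uM 5-FUrd; 16hr 37C, 5% CO2. Readouts: CellTiter-Fluor fluorescence (1hr), then Amplite luciferase luminescence (30min RT).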
# [17] = J3T Cancer Cell Toxicity qHTS against the NCATS CANVASS Library (AID 1347371); settings: outcome: dose series up to 46.1 µM
# Outline: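 ATP-based cytotoxicity in canine J3T cells: 72 hr exposure at 37C, 11-point titration, CellTiterGlo luminescent detection.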
# [18] = molecular target: Nuclear receptor subfamily 1 group I member 3 (Homo sapiens) (UniProt Q14994); assay: qHTS for Constitutive Androstane Receptor (CAR) Antagonist screened against the NCATS CANVASS Library (AID 1347372);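 further: cells stimulated with 50 nM CITCO agonist so inhibition reflects antagonism; luciferase from CYP2B6 promoter reporter driven by hCAR in HepG2 cells; series mostly up to about 46 µM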
# Outline: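 Luminescence readout (ONE-Glo, 30 min RT) of CYP2B6-2.2kb reporter in HepG2-hCAR cells after 24hr, 37C treatment with compound against 50 nM CITCO; CellTiter-Fluor viability read beforehand.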
# [19] = A2780 Cisplatin Sensitive Ovarian Cancer Cell Toxicity qHTS against the NCATS CANVASS Library (AID 1347353); further: series mostly up to about 46 µM; nearly all actives have a fitted effect of over 60% in size
# Outline: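 Quantitative HTS format: eleven compound concentrations applied to pre-seeded cells, 72 h incubation at 37 °C, then ATP detection by luminescence.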
# [20] = system: NAD(P)H diaphorase (Clostridium kluyveri); assay: Diaphorse counterscreen qHTS: Assay Interference Panel against the NCATS CANVASS Library (AID 1347362)
# Outline: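 Clostridium kluyveri diaphorase in PBS + 0.01% Tween-20 preincubated 15 min with compounds. Resazurin and NADH then added for 5 min at room temperature in the dark; resorufin fluorescence read (ex 525, em 598).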
# Luciferin 4-monooxygenase (Photinus pyralis), sequence (P08659 whole entry, looked up): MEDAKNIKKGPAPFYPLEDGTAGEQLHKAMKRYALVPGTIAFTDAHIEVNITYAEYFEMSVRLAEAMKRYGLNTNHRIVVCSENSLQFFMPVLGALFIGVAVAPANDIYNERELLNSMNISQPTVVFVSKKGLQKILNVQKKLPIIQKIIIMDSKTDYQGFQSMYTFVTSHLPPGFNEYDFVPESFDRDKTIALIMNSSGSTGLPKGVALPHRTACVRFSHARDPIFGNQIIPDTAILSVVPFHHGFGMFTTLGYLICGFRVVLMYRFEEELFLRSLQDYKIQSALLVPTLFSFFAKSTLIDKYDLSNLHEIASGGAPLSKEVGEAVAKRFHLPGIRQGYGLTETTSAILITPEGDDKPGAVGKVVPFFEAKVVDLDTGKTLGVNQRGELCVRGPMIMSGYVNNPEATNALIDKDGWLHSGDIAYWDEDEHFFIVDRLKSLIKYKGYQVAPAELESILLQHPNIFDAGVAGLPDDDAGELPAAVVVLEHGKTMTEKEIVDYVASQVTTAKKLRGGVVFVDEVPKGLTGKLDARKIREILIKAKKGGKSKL
# Nuclear receptor subfamily 1 group I member 3 (Homo sapiens), sequence (Q14994 whole entry, looked up): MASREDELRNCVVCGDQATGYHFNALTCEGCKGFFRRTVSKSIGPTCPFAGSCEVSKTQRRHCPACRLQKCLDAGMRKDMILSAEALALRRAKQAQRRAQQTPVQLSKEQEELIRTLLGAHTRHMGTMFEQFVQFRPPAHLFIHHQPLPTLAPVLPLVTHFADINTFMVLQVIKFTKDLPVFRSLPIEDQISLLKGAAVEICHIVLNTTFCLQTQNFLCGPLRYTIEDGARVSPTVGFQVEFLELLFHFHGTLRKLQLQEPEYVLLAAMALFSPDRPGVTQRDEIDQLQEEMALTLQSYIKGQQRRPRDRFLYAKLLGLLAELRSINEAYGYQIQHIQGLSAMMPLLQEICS
SMILES,outcome [1],outcome [2],outcome [3],outcome [4],outcome [5],outcome [6],outcome [7],outcome [8],Potency [9],outcome [10],outcome [11],outcome [12],outcome [13],outcome [14],outcome [15],outcome [16],outcome [17],outcome [18],outcome [19],outcome [20]
C/C(=C\CC/C(C)=C/CC[C@]1(C)CCc2cc(O)cc(C)c2O1)CC/C=C(\C)C(=O)O,inactive,inactive,inactive,inactive,inactive,inactive,inactive,inactive,inactive,inactive,inactive,inactive,inactive,inactive,inactive,inactive,inactive,inactive,–,–
CC(C)c1ccc2c(c1)CCC1[C@](C)(C(=O)O)CCC[C@]21C (stereo partly drawn),inactive,inactive,inactive,inactive,inactive,inactive,inactive,inactive,inactive,inactive,inactive,inactive,inactive,inactive,inactive,inactive,inactive,inactive,inactive,inactive
CC(=O)O[C@H]1C[C@@]2(C)[C@@H](CC[C@H]3[C@@]4(C)C=CC(=O)[C@@H](C)[C@@H]4[C@H](OC(C)=O)C(=O)[C@@]32C)/C1=C(\CCC=C(C)C)C(=O)O,inactive,–,inactive,inactive,inactive,inactive,inactive,inactive,inactive,inactive,–,inactive,inactive,–,inactive,–,–,inactive,–,–
O=C(/C=C/C=C/c1ccc2c(c1)OCO2)N1CCCCC1,inactive,–,inactive,inactive,inactive,inactive,inactive,inactive,6.8 µM (active),–,inactive,inactive,inactive,inactive,inactive,inactive,inactive,inactive,–,inactive
